Source: PubChem (National Center for Advancing Translational Sciences (NCATS))
D2 ag-1: activates the human D2 dopamine receptor. activation, % at 2 µM. HEK293 T-REx D2 cells, calcium flux agonist mode. P14416. actives 0.53% (n = 340,000);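 active means activation over 3 SD above normal in the single-dose calcium agonist read, cut at about 30% in these data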; further: 0% is about no effect
Target sequence (P14416 whole entry, looked up): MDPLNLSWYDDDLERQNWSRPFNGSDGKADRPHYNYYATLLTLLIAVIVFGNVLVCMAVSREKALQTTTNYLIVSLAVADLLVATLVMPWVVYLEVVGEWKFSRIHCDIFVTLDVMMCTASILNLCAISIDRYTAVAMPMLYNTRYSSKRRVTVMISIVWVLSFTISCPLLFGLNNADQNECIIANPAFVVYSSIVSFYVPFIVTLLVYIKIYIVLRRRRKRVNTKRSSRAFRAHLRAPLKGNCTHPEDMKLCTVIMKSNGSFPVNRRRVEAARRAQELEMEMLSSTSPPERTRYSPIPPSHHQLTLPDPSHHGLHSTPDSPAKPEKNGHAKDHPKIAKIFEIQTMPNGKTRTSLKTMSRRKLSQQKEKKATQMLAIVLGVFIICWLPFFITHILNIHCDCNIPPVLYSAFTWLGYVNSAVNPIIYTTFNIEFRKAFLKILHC
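HEK293 Trex D2 cells, tetracycline-induced, o/n 30 C 5% CO2; no-wash Ca dye, RT 30–90 min; 10-cycle baseline, 23 nl cpd added, kinetic Ca read 180 s; agonist hits = positive Ca response.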
D2 antag: antagonizes the human D2 dopamine receptor. inhibition, % at 10 µM. HEK293 TREx D2 cells, calcium flux, dopamine EC80. actives 2% (n = 340,000); in the data active means inhibition above about 30%; inactive means below that, where a call was filed; further: 0% is about no effect
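Read-out: kinetic calcium fluorescence (1 cycle/s) in inducible HEK293 T-REx D2 cells after an EC80 dopamine addition that followed 180 s compound preincubation. Loss of the dopamine response indicates antagonism.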
D2 PAM-1: potentiates the human D2 dopamine receptor allosterically | actives 0.23% (n = 360,000) | potentiation, % (concentration not given with the values) | P14416 | DiscoveRx D2 beta-arrestin cells, luminescence, 90 min; 100% = 57 uM dopamine signal; in the data active means potentiation above about 50%
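D2 cells co-treated with compound plus 50 nM dopamine (EC20) for 90 min at 37 deg C to detect potentiation. Beta-arrestin recruitment was read as enzyme-fragment luminescence after 1 h at ambient temperature. Full response was set by 57 uM dopamine.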
D2 PAM-2: positive allosteric modulators of human D2 dopamine receptor; HEK293 T-REx D2, calcium flux, EC20 dopamine potentiation; P14416; actives 0.34% (n = 340,000); AID 485347; potentiation, % at 10 µM;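 active means potentiation over 3 SD above the plate norm, cut at about 30% in these data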; further: 0% is about no effect
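Calcium flux readout, no-wash dye, 1 read/s. Inducible HEK293 Trex D2 line, overnight 30 C. Compound alone 180 s (agonist flags), then EC20 dopamine, another 180 s to score potentiation.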
D2 ag-2: activates the human D2 dopamine receptor; actives 0.084% (n = 360,000); DiscoveRx PathHunter D2 beta-arrestin, luminescence, 90 min; 100% = 57 uM dopamine signal; activation, % (no concentration beside the values); AID 624465; in the data active means activation above about 40%
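Agonist mode: compounds alone added to overnight-plated D2 PathHunter cells for 90 min at 37 C, with 57 uM final dopamine (EC100) defining full response. Beta-arrestin recruitment detected by chemiluminescent reagent, read after 1 h at ambient temperature.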
Active calls of the source: *; ? = inconclusive; nt = not tested or not shown. Most compounds without a hit are left out; they make up all but 2.4% or so of the library.

SMILES	D2 ag-1	D2 antag	D2 PAM-1	D2 PAM-2	D2 ag-2
CCN(CC(=O)Nc1cc(Cl)ccc1C)C(=O)CCOc1ccccc1C	-0.4	31.2*	-36.0	-13.6	-2.7
CN(C)S(=O)(=O)c1ccc2c(c1)N(CC(=O)NCc1ccccc1)C(=O)C1CCCCN21 (configuration not stated)	-0.2	nt	nt	6.2	nt
S=C(NCc1ccc2c(c1)OCO2)NC1CCN(Cc2ccccc2)CC1	2.5	103.0*	-10.0	-45.5	-1.8
COc1ccc(S(=O)(=O)Nc2cccc(-c3ccc(N4CCC(C)CC4)nn3)c2)cc1OC	-0.3	nt	nt	-2.6	nt
COc1ccc(C2CC(=O)N(Cc3ccccc3)c3c2c(C)nn3-c2nc(C)cc(C)n2)c(OC)c1 (configuration not stated)	1.7	nt	nt	14.1	nt
CCCn1c2ccccc2c2cnn(CC(=O)NCc3ccc(OC)cc3)c(=O)c21	0.4	nt	nt	-2.6	nt
CCc1nnc(NC(=O)c2ccc(COc3ccc(C)cc3)o2)s1	0.6	30.2*	-0.2	0.0	-3.0
COc1cc(C(C)=O)ccc1OCCCN1CCC(Cc2ccccc2)CC1	-1.9	34.6*	-11.1	7.5	-1.8
CCc1cc2ccc(C)cc2nc1SCC(=O)Nc1cc(C)on1	0.2	-7.0	-0.2	2.6	-0.9
CC1(NC(=O)c2ccccc2)CCN(CCc2cccs2)C1=O (configuration not stated)	nt	nt	-8.3	-5.3	-3.2
COc1ccc2sc(N(CCN(C)C)C(=O)/C=C/c3cccs3)nc2c1	0.0	35.8*	-16.6	-23.2	2.5
Clc1ccc(-c2noc3ncnc(NCCc4ccccc4)c23)cc1	-0.4	nt	nt	6.4	nt
COc1ccc(CCN2C(=O)CC(N3CCN(S(=O)(=O)c4ccccc4)CC3)C2=O)cc1 (configuration not stated)	-0.2	8.2	-26.5	30.9*	0.2
Cc1cccc(OCC(=O)O/N=C(\N)Cc2ccc(Cl)cc2)c1	1.2	-2.0	-9.7	33.4*	2.0
COc1ccc(O)c(CN2CCN(CCCc3ccccc3)C(CCO)C2)c1 (configuration not stated)	-3.3	74.8*	-1.6	-19.7	-1.4
CC(C)CSc1nnc2c3ccccc3n(C)c2n1	nt	nt	-10.5	1.9	-8.7
Cc1nc2c(c(C)c1CCC(=O)Nc1ccc(F)cc1)c(=O)n(C)c(=O)n2C	-1.0	nt	nt	16.9	nt
O=C(CSc1nc2ccccc2c2nc(-c3ccccc3)nn12)Nc1ccc(F)cc1	1.4	nt	nt	-0.8	nt
CN(C)CCN(C(=O)c1ccc(S(=O)(=O)N2CCc3ccccc32)cc1)c1nc2ccc(F)cc2s1	-1.4	68.8*	-22.4	-17.9	-5.7
COc1ccc(C(=O)N2CCN(c3nc4c(C)c(Cl)ccc4s3)CC2)c(OC)c1	0.3	nt	nt	0.3	nt
O=C(CCCCCn1c(=O)c2sccc2n(Cc2ccccc2Cl)c1=O)NCc1ccc2c(c1)OCO2	-0.7	nt	nt	3.3	nt
CC(=O)c1ccc(NC(=O)COC(=O)CCN2C(=O)c3cccc([N+](=O)[O-])c3C2=O)cc1	0.2	-5.3	-10.4	-1.5	-2.2
Cc1ccc(Cn2c(=O)n(Cc3ccccc3Cl)c(=O)c3cccnc32)cc1	-0.1	nt	nt	9.1	nt
CC1=C(CCN2CCN(C3CCCC3)C(CCO)C2)C(C)(C)CCC1 (configuration not stated)	-0.6	-20.1	-14.1	-29.4	-1.4
N#C/C(=C/c1ccc(N2CCCCC2)o1)C(=O)Nc1ccc(Cl)cc1	110.4*	61.9*	-14.0	-29.0	-0.4
SMILES	D2 ag-1	D2 antag	D2 PAM-1	D2 PAM-2	D2 ag-2
COc1ccc(/C=C/C(=O)c2ccc(Cl)s2)cc1O	0.6	37.2*	2.4	-3.1	-4.6
Cc1c(C(=O)Nc2ccc(F)c(Cl)c2)sc2nc3n(c(=O)c12)CCC3	0.3	nt	nt	-1.6	nt
CCOC(=O)c1c(NC(=O)Nc2cccc(Cl)c2)sc(C)c1C	0.3	-10.3	-2.4	-4.7	0.4
Cc1cc(O)ccc1C1(c2ccc(O)cc2C)OC(=O)c2ccccc21	0.2	-2.8	-2.6	6.6	-0.7
CCCc1nnc(SCC(=O)N2CCCCC2C)n1CC1CCCO1 (configuration not stated)	nt	nt	-7.3	37.1*	-2.7
CN(CCC(=O)Nc1ccc(Cl)cc1)Cc1ccccc1	-0.6	45.2*	-27.6	-26.3	-10.0
O=C(c1cccc(C(F)(F)F)c1)C1CCCN(Cc2cccn2-c2ncccn2)C1 (configuration not stated)	-0.6	32.0*	-7.2	-8.8	-0.3
Cc1cc(C)c2c(=O)[nH]c(SCC(=O)N(C)C)nc2n1	0.4	-0.9	-2.0	36.7*	-2.8
CCCCC(=O)OCc1nc2ccccc2s1	-0.2	-9.3	-23.3	42.4*	-11.0
Cc1ccc(C(=O)O/N=C(\N)c2ccccn2)c(Cl)c1	-0.3	-4.9	90.8*	2.1	?
O=C(CSCc1ccc([N+](=O)[O-])cc1)NN=C1CCCCCC1	-0.9	-2.6	18.6	35.4*	-1.1
Cc1ccc2oc(=O)n(CCNC(=O)Nc3ccc(Cl)cc3)c2c1	-0.9	nt	nt	-10.9	nt
COc1cccc(NC(=O)/C=C/c2ccc(S(=O)(=O)N3CCOCC3)cc2)c1	0.1	47.3*	-3.7	-20.6	-2.1
O=C(NC1CC2CCCC(C1)N2Cc1ccccc1)C1CCCCC1 (configuration not stated)	0.2	22.2	-18.8	-23.1	0.8
O=C(N/N=C/c1ccc(O)cc1)c1csc2ccccc12	0.0	32.0*	-4.7	4.4	0.7
COc1ccc2c(c1)CCC/C2=N\NC(=O)c1ccoc1C	-3.2	37.7*	-26.1	-1.7	-2.3
O=C1C=C(c2ccccc2)C[C@H](c2cccs2)[C@H]1n1nnc([N+](=O)[O-])n1	nt	nt	57.8*	-1.4	13.3
CCN(CC)CCN1C(=O)C(=O)/C(=C(/O)c2ccc(Cl)cc2)C1c1ccncc1 (configuration not stated)	0.2	40.2*	-6.0	2.4	2.3
O=C(Nc1cccc2ccccc12)c1ccc([N+](=O)[O-])o1	0.2	1.5	7.8	-11.4	2.0
CCOC(=O)c1ccn(-c2nc(-c3cccc(OC)c3)cc(C(F)(F)F)n2)n1	-0.7	nt	nt	-6.0	nt
O=C(N/N=C\c1c(O)ccc2ccccc12)c1cncc(Br)c1	66.4*	8.3	-0.3	0.5	-1.7
O=C(COC(=O)c1ccc(O)cc1)Nc1cc(C(F)(F)F)ccc1Cl	2.7	-0.2	-4.2	-2.8	6.4
